{
  "source": "PubChem BioAssay (NCI)",
  "note": "About 83,000 compounds went through this panel and 20% of them were active in at least one assay; those are over-represented in the sample as a whole.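 Treatment: one concentration, 48 hours, 96-well format. Scoring: percent growth, with anything below 10 considered active.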 Calls of active or inactive are those of the source.",
  "data": [
    {"tested_on": "HOP-62 NSCLC", "experiment": "NCI-60 one-dose screen, 48 h (100 = growth as untreated, 0 = no growth, -100 = all killed)", "settings": "10 µM unless noted", "values": [
      {"compound": "COc1cc(/C=C/C(=O)N2CCN(C(=O)/C=C/c3cc(OC)c(OC)c(OC)c3)CC2)cc(OC)c1OC", "growth": "102% (inactive)"},
      {"compound": "c1ccc(-c2nnc(-c3ccccn3)s2)nc1", "growth": "80.4% (inactive)"},
      {"compound": "Cc1c(C(=O)/C=C/c2csc3ccccc23)[n+](=O)c2ccccc2n1[O-]", "growth": "98.7% (inactive)"},
      {"compound": "O=C(NCCNc1nccc(-n2ccc3cccnc32)n1)c1ccc(C(F)(F)F)cc1", "growth": "99.2% (inactive)"},
      {"compound": "C=C(C)[C@@H]1C[C@@H]2Cc3cc(Cl)ccc3N1O2", "growth": "93.4% (inactive)"},
      {"compound": "O=S(=O)(CC(O)(c1ccccc1)c1ccccc1)CC(O)(c1ccccc1)c1ccccc1", "growth": "68.8% (inactive)"},
      {"compound": "NC1=NC(SCc2ccccc2CCl)c2ncn(Cc3ccccc3CCl)c2N1", "note": "(stereo unspecified)", "growth": "74.5% (inactive)"},
      {"compound": "C=C[C@@H]1C[C@@H]2Cc3c(C)cc(C)cc3N1O2", "growth": "91.2% (inactive)"},
      {"compound": "COc1cc(/C=N\\NC(=O)CN2CCN(c3cc4c(cc3F)c(=O)c(C(=O)N/N=C/c3cc(OC)c(OC)c(OC)c3)cn4C3CC3)CC2)cc(OC)c1OC", "growth": "-11.8% (active)"},
      {"compound": "Fc1ccc(-c2nc(-c3nc4ncccc4[nH]3)cc3c2[nH]c2ccccc23)cc1F", "growth": "78.6% (inactive)"},
      {"compound": "COc1cc(-c2nc(-c3nc4ccc(Cl)cc4[nH]3)cc3c2[nH]c2ccccc23)cc(OC)c1OC", "growth": "83.7% (inactive)"},
      {"compound": "C=C(C)[C@@H]1C[C@@H]2Cc3ccc(Cl)c(C)c3N1O2", "growth": "98% (inactive)"},
      {"compound": "CCCCCCCCC(C)OC(=O)c1nn(C(C)=O)c2ccccc12", "note": "(stereo unspecified)", "growth": "97.7% (inactive)"},
      {"compound": "COc1cc(/C(C#N)=C/c2ccc3c(c2OC)OCO3)cc2c1OCO2", "growth": "31.2% (inactive)"},
      {"compound": "CC12CCC3C4(C)COC(c5ccco5)OC4CCC3(C)C1CC(C1=CCOC1=O)O2", "note": "(stereo unspecified)", "growth": "105% (inactive)"},
      {"compound": "C=C1CCC2C3(C)COC(c4ccc(N(C)C)cc4)OC3CCC2(C)C1C/C=C1/C(=O)OCC1O", "note": "(stereo unspecified)", "growth": "108% (inactive)"}
    ]},
    {"tested_on": "NCI-H460 lung", "experiment": "NCI-60 one-dose screen, 48 h (100 = growth as untreated, 0 = no growth, -100 = all killed)", "settings": "10 µM unless noted", "values": [
      {"compound": "N#C/C(=C1C=C/C(=N/O)C(Cl)=C/1)c1ccc(Cl)cc1", "growth": "78.3% (inactive)"},
      {"compound": "c1coc(CNc2ccnc(Nc3ccc(OCCN4CCCCC4)cc3)n2)c1", "growth": "89.2% (inactive)"},
      {"compound": "C=C1CCC2C(C)(CO)C(O)CCC2(C)C1C/C=C1/C(=O)OCC1O/C=C/c1ccccc1", "note": "(stereo unspecified)", "growth": "75.2% (inactive)"},
      {"compound": "C=C(C)[C@@H]1CC[C@]2(C(=O)N3CCNCC3)CC[C@]3(C)[C@H](CC[C@@H]4[C@@]5(C)C/C(=C/c6ccncc6)C(=O)C(C)(C)[C@@H]5CC[C@]43C)[C@@H]12", "growth": "107% (inactive)"},
      {"compound": "CCOC(=O)C1C(=O)C=C(c2ccc(OC)cc2)CC1c1sc(N(C)Cc2ccccc2)nc1Cl", "note": "(stereo unspecified)", "growth": "82.8% (inactive)"},
      {"compound": "COc1cc(/C=C/C(=O)/C=C/c2cc(OC)c3c(c2)OCO3)cc2c1OCO2", "growth": "105% (inactive)"},
      {"compound": "C[n+]1c(/C=C/c2c(O)ccc3ccccc23)ccc2ccccc21", "growth": "9.44% (active)"},
      {"compound": "CCN(CC)CCC(CNc1c2ccc(Cl)cc2nc2ccc(OC)cc12)c1ccccc1", "note": "(stereo unspecified)", "growth": "-39.6% (active)"},
      {"compound": "C=C1CC2(OC1=O)C(=O)N(CCCN1C(=O)C3(CC(=C)C(=O)O3)c3ccccc31)c1ccccc12", "note": "(stereo unspecified)", "growth": "44.3% (inactive)"},
      {"compound": "CN(CCCCCl)P(=O)(OCc1ccc([N+](=O)[O-])o1)C(F)(F)C[C@H](NC(=O)CNC(=O)c1ccc(N=[N+]=[N-])cc1)C(=O)NCCc1ccc(O)cc1", "note": "(stereo partly specified)", "growth": "105% (inactive)"},
      {"compound": "COc1ccc(C(=O)N2NC(=O)/C(=C/c3ccc(Br)cc3)N=C2c2ccccc2)cc1", "growth": "96.9% (inactive)"},
      {"compound": "N#Cc1c(-c2ccccc2)cc(-c2ccccc2)n(CC(=O)NO)c1=O", "growth": "83% (inactive)"},
      {"compound": "COc1ccc(Nc2ncccc2C(=O)NCc2cn(Cc3cccc(Oc4ccccc4)c3)nn2)c(OC)c1", "growth": "7.15% (active)"},
      {"compound": "N/C(=N\\S(=O)(=O)c1ccccc1)Nc1nc2ccccc2s1", "growth": "107% (inactive)"},
      {"compound": "O=S(=O)(NCCCNc1nccc(-n2ccc3cccnc32)n1)c1cccc(C(F)(F)F)c1", "growth": "104% (inactive)"},
      {"compound": "COc1cc(NC(N)=NCCC(C)(C)Oc2ccc(C(F)(F)F)cc2)ncc1C#N", "growth": "-79.3% (active)"},
      {"compound": "COc1ccc2c(c1)[nH]c(=O)c1c3cc(OC)ccc3cn21", "growth": "-33% (active)"},
      {"compound": "FC(F)(F)c1cccc(-c2cn3c(ccc4ccccc43)n2)c1", "growth": "97% (inactive)"},
      {"compound": "COc1ccc(CN2CCc3c(Sc4ccccc4)nc(N)nc3C2=O)c(OC)c1", "growth": "64.6% (inactive)"},
      {"compound": "COc1ccc(Nc2ncccc2C(=O)NCc2cn(Cc3cccc(Oc4ccccc4)c3)nn2)cc1", "growth": "22.3% (inactive)"}
    ]}
  ]
}
